From PubChem
Most compounds without a hit are left out; they make up all but 9.3% or so of the library.
NPC1 prom act: activates the NPC1 promoter. Huh7 NPC1 promoter luciferase reporter, 24 h. Potency, µM (top dose mostly 9.22 µM), for inactives: at the top dose activation, usual class: activators. 2.4% of 320,000 active; further: % of control where 0% means no effect; nearly all actives have a fitted effect of over 60% in size
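NPC1 promoter–luciferase Huh7 cells; 24 h compound; luminescence.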
ELG1 genotox: inducers of genotoxicity in HEK293T ELG1-luciferase cells; HEK293T ELG1-luciferase reporter, luminescence, 16 h; Potency, µM (series often up to 46 µM), inactives show top-dose activity change, positive = activation, hits mostly activators; 1.3% of 330,000 active; further: % of control where 0% means no effect; nearly all actives have a fitted effect of over 60% in size
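After overnight (16 hr) compound treatment at 37 °C, ELG1-luciferase HEK293T cells were lysed with ONE-Glo; luminescence quantified 30 min later at room temperature.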
FLuc counter: firefly luciferase modulation, counter-screen for miR-21 project | Potency, µM (series often up to 57.5 µM), without a hit: at the highest dose activity change, negative = inhibition, usual class: inhibitors | 6.9% of 360,000 active | purified FLuc, Km substrates, luminescence inhibition | AID 588342;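 further: plate controls were vehicle for no effect and reference inhibitor for full effect; nearly all actives have a fitted effect of over 55% in size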
Target sequence (P08659 whole entry, looked up): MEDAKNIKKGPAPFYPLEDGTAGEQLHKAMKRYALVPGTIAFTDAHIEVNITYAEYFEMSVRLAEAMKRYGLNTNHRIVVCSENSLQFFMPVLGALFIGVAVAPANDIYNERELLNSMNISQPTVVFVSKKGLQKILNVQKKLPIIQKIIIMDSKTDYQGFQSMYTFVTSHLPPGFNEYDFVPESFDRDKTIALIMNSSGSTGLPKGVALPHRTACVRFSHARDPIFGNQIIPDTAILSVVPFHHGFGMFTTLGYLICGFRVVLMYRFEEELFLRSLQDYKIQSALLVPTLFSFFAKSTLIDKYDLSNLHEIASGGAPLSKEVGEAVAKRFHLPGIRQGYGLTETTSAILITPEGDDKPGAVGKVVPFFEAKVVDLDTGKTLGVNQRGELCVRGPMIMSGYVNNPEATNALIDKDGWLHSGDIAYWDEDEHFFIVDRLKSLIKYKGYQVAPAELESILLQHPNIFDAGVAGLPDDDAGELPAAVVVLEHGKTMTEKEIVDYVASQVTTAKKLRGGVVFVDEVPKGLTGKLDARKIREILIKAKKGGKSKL
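Purified P. pyralis luciferase, 10 nM final, with Km-level 10 uM D-luciferin and 10 uM ATP in 50 mM Tris acetate pH 7.5, 10 mM Mg acetate, 0.01% Tween-20, 0.05% BSA; 6-point qHTS titration about 60 µM downward; luminescence read.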
ELG1 repair inh: blocks ELG1-dependent DNA repair in HEK293T cells; HEK293T ELG1-luciferase reporter, luminescence, 16 h; DNA damage induced by 5-fluorouridine; AID 504467; 2.3% of 330,000 active; Potency, µM (titrated, usually from 46.1 µM), for inactives: at the highest dose activity change, negative = inhibition, usual class: inhibitors; further: on the % scale 0 is the no-effect control and ±100 the full control effect; nearly all actives have a fitted effect of over 55% in size
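Cells (2,000 per well) received 5-fluorouridine plus test compound or DMSO and were incubated 16 hr at 37 °C, 5% CO2. Luciferase activity was read by luminescence 30 min after ONE-Glo addition; signal suppression marked inhibition of damage-induced ELG1 function.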
SMN2 splice enh: enhancers of SMN2 splice variant expression; HEK293 SMN2-luciferase splicing reporter, luminescence, 30-36 h; Potency, µM (titrated, usually from 46.1 µM), without a hit: top-dose activity change, positive = activation, most hits filed as activators; 2.8% of 210,000 active; further: % of control where 0% means no effect; nearly all actives have a fitted effect of over 55% in size
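qHTS luciferase splicing reporter: luminescence rises when SMN2 exon 7 is included in transfected HEK293 cells. Compound exposure lasted 30-36 h at 37C, with 4.5 mM final sodium butyrate as control, followed by a ONE-Glo read.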
Rab9 prom act: Rab9 promoter activation; Potency, µM (series often up to 9.22 µM), inactives show at the top dose activation, negative = inhibition, most hits filed as activators; 2.8% of 320,000 active; AID 485297; Huh7 Rab9 promoter-luciferase reporter, luminescence, 24 h; further: % of control where 0% means no effect; nearly all actives have a fitted effect of over 60% in size
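Luminescence read-out: Huh7 cells stably expressing Rab9-luciferase, treated 24 h with compound at 37 °C, then lysed with luciferase reagent for 10 min at ambient before reading.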
Starred values were filed as active, the others as inactive; [ ] = remark or other dose. The call rests on the fitted dose curve; in most records, active means well fitted curve in the direction sought with a large enough effect; inconclusive means small, poorly fitted or top-dose-only effect, or another doubt; inactive means no such curve, though single readings can be large; an effect the other way counts as inactive or inconclusive. Potency means the concentration at half of the fitted maximal effect.

CCc1c(C)nc2[nH]nc(-c3ccccc3)n2c1=O was read as NPC1 prom act 14%, ELG1 genotox inconclusive, FLuc counter 21µM*, ELG1 repair inh inconclusive and Rab9 prom act 9%.
`O=C(CNC(=O)c1cccs1)c1ccc(Cl)cc1` gave NPC1 prom act 1.1µM*, ELG1 genotox inconclusive, FLuc counter 6µM*, ELG1 repair inh inconclusive and Rab9 prom act 0.5µM*.
For CC(=O)Nc1ccc(S(=O)(=O)Nc2cccc(C(=O)NC(C)(C)C)c2)cc1 the results were NPC1 prom act -1%, ELG1 genotox 0%, FLuc counter -1%, ELG1 repair inh -13%, SMN2 splice enh -10% and Rab9 prom act -1%.
Screening CCOc1ccc(N2CC(NC(=O)Cc3ccccc3)CC2=O)cc1 (centres undefined) returned FLuc counter 0%.
For Cc1ccccc1Nc1nc(N)nc(-c2oc3ccccc3c2C)n1 the results were NPC1 prom act inconclusive, ELG1 genotox inconclusive, FLuc counter 21µM*, ELG1 repair inh inconclusive and Rab9 prom act 2.2µM*.
For Cc1ccccc1NC(=O)Nc1nc2ccc(S(C)(=O)=O)cc2s1 the results were NPC1 prom act 4µM*, ELG1 genotox 3%, FLuc counter -14%, ELG1 repair inh inconclusive, SMN2 splice enh inconclusive and Rab9 prom act inconclusive.
CN(C)c1ccc(-c2cc(NCc3cccnc3)ncn2)cc1 was read as SMN2 splice enh 10µM*.
For COc1cc(OC)c(N(C)S(=O)(=O)c2cccc(C(=O)Nc3nccs3)c2)cc1Cl the results were ELG1 genotox -17% and ELG1 repair inh 23µM*.
Screening Cc1ccc(C(=O)N/C(=C\c2ccc(F)cc2)C(=O)NCCCn2ccnc2)cc1 returned NPC1 prom act 2%, ELG1 genotox -4%, FLuc counter 2%, ELG1 repair inh 3% and Rab9 prom act -4%.
Screening Cc1ccc(NC(=O)NC2CCCCCCC2)cc1 returned NPC1 prom act 1.3µM*, ELG1 genotox inconclusive, FLuc counter 7.6µM*, ELG1 repair inh inconclusive and Rab9 prom act 2.2µM*.
c1ccc(-c2nc(NCc3cccnc3)c3oc4ccccc4c3n2)cc1 was read as NPC1 prom act -3%, ELG1 genotox -7%, FLuc counter inconclusive, ELG1 repair inh 23µM*, SMN2 splice enh -4% and Rab9 prom act 10%.
CC(=O)Nc1ccc(C(=O)COC(=O)c2ccco2)c(F)c1 was read as NPC1 prom act -4%, ELG1 genotox 4%, FLuc counter 13µM*, ELG1 repair inh inconclusive and Rab9 prom act -8%.
For COC(=O)c1ccc(N=NN2CCCCCC2)cc1 the results were NPC1 prom act 2.2µM*, ELG1 genotox inconclusive, FLuc counter 6.7µM*, ELG1 repair inh inconclusive, SMN2 splice enh 13µM* and Rab9 prom act 3.2µM*.
Screening O=C(Nc1ccccc1)N1CCSc2ccccc21 returned NPC1 prom act -7%, ELG1 genotox 0%, FLuc counter -6%, ELG1 repair inh -2%, SMN2 splice enh 3% and Rab9 prom act 1%.
For C/C(=C\C(=O)c1cccnc1)Nc1ccc(O)cc1 the results were NPC1 prom act inconclusive, ELG1 genotox 16µM*, FLuc counter 17µM*, ELG1 repair inh inconclusive, SMN2 splice enh 27% and Rab9 prom act inconclusive.
For COc1ccc(-c2cc(C(F)(F)F)nc(-n3ccnc3C)n2)cc1 the results were NPC1 prom act 0%, ELG1 genotox -6%, FLuc counter 2%, ELG1 repair inh 26µM*, SMN2 splice enh -20% and Rab9 prom act 1%.
For Cc1ccc(S(=O)(=O)N2CCCCC2)cc1C(=O)NCCN1CCOCC1 the results were NPC1 prom act -2%, ELG1 genotox 0%, FLuc counter -2%, ELG1 repair inh inconclusive and Rab9 prom act -1%.
S=C(NCc1ccccc1)N/N=C/c1cccs1 was read as NPC1 prom act 3%, ELG1 genotox 4%, FLuc counter 4%, ELG1 repair inh inconclusive and Rab9 prom act -1%.
Screening COc1ccc(OCc2cc(C(=O)N3CCOCC3)no2)c(Cl)c1 returned NPC1 prom act 1.6µM*, ELG1 genotox 18µM*, FLuc counter 6.7µM*, ELG1 repair inh inconclusive and Rab9 prom act 1.4µM*.
For CC1(C)N=C(N)NC(Nc2ccccc2Cl)=N1 the results were NPC1 prom act -2%, ELG1 genotox 1%, FLuc counter -1%, ELG1 repair inh 13%, SMN2 splice enh 11% and Rab9 prom act 1%.
`CCCCSCCCNC(=O)c1cn(CC)c2ccc(S(=O)(=O)N3CCOCC3)cc2c1=O` gave NPC1 prom act 0%, ELG1 genotox 2%, FLuc counter 2%, ELG1 repair inh inconclusive, SMN2 splice enh 2% and Rab9 prom act 12%.
COc1cc2cc(CN(Cc3cccs3)C(=S)Nc3ccccc3)c(=O)[nH]c2cc1OC was read as NPC1 prom act -3%, ELG1 genotox -5%, FLuc counter 4%, ELG1 repair inh 8.2µM*, SMN2 splice enh -19% and Rab9 prom act 2%.
Cc1ccc(-c2csc(-c3ccncc3)n2)cc1 was read as NPC1 prom act inconclusive, ELG1 genotox inconclusive, FLuc counter 11µM*, ELG1 repair inh inconclusive, SMN2 splice enh inconclusive and Rab9 prom act 4µM*.
Screening COc1cccc(OCc2nc3ncc(Br)cc3[nH]2)c1 returned NPC1 prom act -8%, ELG1 genotox inconclusive, FLuc counter -19%, ELG1 repair inh inconclusive, SMN2 splice enh inconclusive and Rab9 prom act 12%.
Screening O=C1N=C(N2CCOCC2)S/C1=C\c1ccncc1 returned NPC1 prom act 1%, ELG1 genotox -12%, FLuc counter -2%, ELG1 repair inh -10% and Rab9 prom act -3%.
`COCCN(C(=O)COC(=O)Cc1coc2cc3c(cc12)CCC3)c1c(N)n(Cc2ccccc2)c(=O)[nH]c1=O` gave NPC1 prom act -4%, ELG1 genotox 0%, FLuc counter 24µM*, ELG1 repair inh 1% and Rab9 prom act -4%.
Cc1ccc(S(=O)(=O)N2CCN(Cc3ccccc3C(F)(F)F)CC2)cc1 was read as NPC1 prom act 3%, ELG1 genotox -2%, FLuc counter -1%, ELG1 repair inh -6%, SMN2 splice enh -30% and Rab9 prom act 1%.
